The test in a line: activators of LNCaP cell differentiation, retest, confirmation, side scatter shift, flow cytometry (AID 1069).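 Also: LNCaP human prostate cancer cells in low-serum medium with charcoal-stripped FBS; percent of cells with raised granularity gated so DMSO controls show 10%.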 The conditions noted are these: 4 d, stronger effect = higher value. (In general: In flow cytometry, cells or beads pass a laser one at a time.)

SMILES strings stand for the structures. Calls of active or inactive are those of the source.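 The calls were made as follows: active = high combined rank on largest and smallest cell-count-weighted shift across three tests, rank score above 45, floors 50 and 25 (some results past the limit were not filed as active); inactive = the rest.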

In the case of `COc1ccc(C(CC(=O)O)NC(=O)Cc2ccccc2)cc1` (stereo unspecified), the side scatter shift was 2.7% (inactive) (at 100 µM) and 3.1% (side scatter shift, at 10 µM).

As for `O=C(C1CCN(S(=O)(=O)c2cccc3nsnc23)CC1)N1CC=C(c2ccccc2)CC1`, the side scatter shift is, setting by setting: (at 100 µM) 25.9% (inactive); (side scatter shift, at 10 µM) 9.3%.

With `CCOC(=O)c1c(NCc2ccc3c(c2)OCO3)c2ccccc2[nH]c1=O`, the side scatter shift reads like this: (at 100 µM) 12.8% (inactive); (side scatter shift, at 10 µM) 4.75%.

Consider `COc1ccc(N2CCN(CCCNC(=O)CN3CCN(Cc4ccccc4C)C3=O)CC2)cc1`, for which the side scatter shift by setting is: (at 100 µM) 15.8% (inactive); (side scatter shift, at 10 µM) 16.6%.

As to `Cc1oc(-c2cccc(Cl)c2)nc1CN1CCC(C(=O)NCCCN2CCCC2=O)CC1`, the side scatter shift was 15.1% (inactive) (at 100 µM) and 2.65% (side scatter shift, at 10 µM).

Turning to `CCOc1ccc(-c2cc(C(=O)NCCCN3CCN(CC)CC3)c3ccccc3n2)cc1`, the side scatter shift reads like this: (at 100 µM) 28.2% (active); (side scatter shift, at 10 µM) 73%.

Regarding `Cc1ccc(Nc2cc(=O)n(C3CCCCC3)c(=O)[nH]2)cc1C`, the side scatter shift was 0% (inactive) (at 100 µM) and 10.6% (side scatter shift, at 10 µM).

Turning to `CC(C)Cc1nc2oc3c(N4CCN(CCO)CC4)ncnc3c2c2c1CCCC2`, the side scatter shift was 33.3% (inactive) (at 100 µM) and 5.25% (side scatter shift, at 10 µM).

Consider `COc1ccc(CCNC(=O)C2CCN(Cc3nc(-c4ccccc4F)oc3C)CC2)cc1OC`, for which the side scatter shift by setting is: (at 100 µM) 9% (inactive); (side scatter shift, at 10 µM) 8.85%.

For the molecule `O=C(CCN1C(=O)COc2ccccc21)NCCCN1CCN(c2ccc(F)cc2)CC1`, the side scatter shift by setting is: (at 100 µM) 45.3% (inactive); (side scatter shift, at 10 µM) 7.5%.

On to `COc1ccc2c(c1OC)C(=O)N(C(C)C(=O)O)C2=O` (stereo unspecified), for which the side scatter shift is 17.9% (inactive) (at 100 µM) and 5.3% (side scatter shift, at 10 µM).

Take `CCOC(=O)C1CCN(S(=O)(=O)c2ccc(-c3nc4ccccc4s3)s2)CC1`: the side scatter shift by setting is: (at 100 µM) 25.7% (inactive); (side scatter shift, at 10 µM) 7.85%.

For `Cc1noc(/C=C/c2ccco2)c1S(=O)(=O)N1CCC(C(=O)N2CCc3ccccc3C2)CC1`, the side scatter shift was 54.6% (active) (at 100 µM) and 7.3% (side scatter shift, at 10 µM).
